Reference: ChEMBL document CHEMBL4513216, “Probing the Open Global Health Chemical Diversity Library for Multistage-Active Starting Points for Next-Generation Antimalarials” (ACS Infect Dis, 2020)
Hit rate of the full screen: of about 68,000 compounds, about 2,700 (4%) showed an effect of 50% or more. Shown is part of a subset that was picked to be rich in strong results.

What follows are compounds tested on Plasmodium berghei (assay: Screen against P. berghei liver stage (PbLuc), transformed with Luciferase, at 2uM). Conditions: tested at 2 uM.
Type: functional, HepG2

Structure (SMILES) | INHIBITION [%]
Cc1nnc(-c2cccc(C#N)c2)n1C1CCCN(C(C)C)C1=O (configuration not stated) | -12.01
CCCN(C)S(=O)(=O)NC(=O)c1ccc(CC)o1 | 13.28
Cc1ncc2c(n1)CN(Cc1nnc(-c3ccccc3)o1)CC2 | 33.5
CCc1nn(C)c(Cl)c1CN1CCN(c2ccc(C(N)=O)cn2)CC1 | 33.16
Cn1nccc1-c1ccc2nc(C3CCNCC3)nn2c1 | 39.51
CC(=O)N1CCC2(CC1)CN(C(=O)c1ccc3c(c1)OCO3)C2 | 37.54
O=C(c1ccoc1)N1C[C@H]2CC[C@@]3(N=C(c4ccccc4)NC3=O)[C@H]2C1 | -1.45
COc1cccc(-c2noc(C3CCN(Cc4ccccc4F)C3)n2)c1 (configuration not stated) | 35.56
Nc1nc(CCNc2ncnc3c2CCN(C(=O)C2CC2)C3)cs1 | -26.81
CCc1nnc(CNC(=O)CCC2CCCCN2C)s1 (configuration not stated) | -22.64
Cc1nnc2n1CCN(C(=O)c1cnc3c(cnn3C(C)C)c1)C2 | 17.48
Cn1ncnc1CNC1CCc2cc(Cl)ccc21 (configuration not stated) | 74.44
Cc1nccc(N2CCCC(C)(C(=O)NC3CCCC3)C2)n1 (configuration not stated) | 1.42
CN(C)c1ccc(C(=O)N2CCN(Cc3cscn3)CC2)cn1 | 19.18
Cc1nn(C)c(C)c1C(=O)N1CCN(C(=O)CCC2CCCCC2)CC1 | 21.97
Cc1ccccc1C(CC(=O)NCC(N)=O)c1ccccc1 (configuration not stated) | 57.59
CC(C)C[C@H](NC(=O)Nc1ccc(F)c(Cl)c1)C(=O)O | -9.89
COc1cc(C)c(CN2CCC3(CC2)[C@H](O)C[C@@H]3OCCN)cc1C | 72.05
Cc1ccc(NC2CCN(C(=O)c3sccc3C3CC3)CC2)nn1 | 3.38
CCC1CN(C(=O)c2cccc(O)c2)CCC(=O)N1Cc1ccccc1 (configuration not stated) | -0.23
CCn1cnc(NC(=O)NCC2CCS(=O)(=O)CC2)n1 | 28.85
CN(CC(=O)N1CCC(Oc2ccccc2)CC1)c1cnccn1 | 33.16
Cc1nc(C2CCCN(C(=O)c3ccco3)C2)no1 (configuration not stated) | 51.32
CNC(=O)c1ccc(C(=O)N2CCCC(n3cc(C)cn3)C2)cn1 (configuration not stated) | 16.64
CC(=O)N1CCOC2(CCN(C(=O)C3CC3)CC2)C1 | -31.76
C[C@@H]1CN(C(=O)c2ccsc2)C[C@]12CCN(c1ccsc1)C2=O | -1.79

Structure (SMILES) | INHIBITION [%]
COCCN1C[C@@H]2CCCO[C@@H]2[C@H](N(C)Cc2ccco2)C1 | 45.82
CC(C)N1CCC(CC(=O)N2CCC(C(O)c3nccn3C)CC2)CC1 (configuration not stated) | 15.11
O=C(Cn1cc(Cl)cn1)N1CCCC(c2cc3ccccc3cn2)C1 (configuration not stated) | 36.98
Cc1nc([C@H]2C[C@@H]3CCN(Cc4scnc4C)C[C@H]3O2)no1 | 40.64
O=C(c1nn(-c2ccccc2F)cc1O)N1CCCCC1 | -10.64
CC1CN(C(=O)NCCCn2cncn2)CCO1 (configuration not stated) | -7.02
COc1cc(C(C)NCc2c[nH]nc2C)ccc1OCCO (configuration not stated) | 32.26
CCn1cnnc1C1CCN(C(=O)c2cccc(-n3cccc3)c2)CC1 | -6.48
CCCS(=O)(=O)N1Cc2c(ncn2Cc2ccccc2)C[C@H]1C(=O)OC | 39.73
CN(C)C(=O)CN1CCCCC1c1nc(N)ncc1-c1cccc(F)c1 (configuration not stated) | 65.76
CC(C)N(CC(N)=O)CC(=O)NCCc1c(F)cccc1F | 37.18
CCC1c2ccsc2CCN1Cc1cc2c(cc1OC)OCCO2 (configuration not stated) | 10.03
Cn1cccc1C(=O)N1CCc2c(CNS(C)(=O)=O)cncc2C1 | 6.66
O=C(c1cccnc1O)N(Cc1cccs1)CC1CCCO1 (configuration not stated) | 64.9
Cc1cnn(CC2CCCCN2Cc2ncc(C(C)(C)C)o2)c1 (configuration not stated) | 30.91
O=C(Nc1ccccc1)N1CCc2nc(C(=O)N3CCCC3)sc2CC1 | -18.86
CCOc1ccccc1NC(C)C(=O)N(C)Cc1cccc(F)c1 (configuration not stated) | 4.8
CN1CCN(C(=O)[C@H]2CC[C@@H]3[C@@H](CCN3Cc3nccs3)O2)CC1 | 1.78
CC(C)C(C)(C#N)NC(=O)Cn1cc(I)cn1 (configuration not stated) | 64.9
Cc1ccccc1C(=O)NCC(O)c1ccc(F)c(F)c1 (configuration not stated) | 60.13
CC1=Nc2c(c(=O)[nH]n2C(C)C)C(c2cccs2)S1 (configuration not stated) | 63.91
Cn1ccnc1C(=O)N[C@@H]1CN(Cc2ccoc2)[C@@H]2CCCO[C@@H]21 | 26.76
CC(C)CNC(=O)c1ccc2c(=O)n(-c3ccccc3)cnc2c1 | 43.75
c1ccc(-c2ncn(CCCN3CCOCC3)c2-c2ccncc2)cc1 | 64.9
COc1ccc(CNC[C@H]2COCc3nc4cccnc4n32)cn1 | -8.63
CNc1cc(N2CCCC2CNCc2cnc(C)s2)ncn1 (configuration not stated) | 47.3
